PubChem BioAssay AID2314 (National Center for Advancing Translational Sciences (NCATS), 2010)
“And” between values parts separate entries of the source, which are not always exact repeats. Identical values can stand only once. Out of some 300,000 compounds screened, about 37,000 (12%) were called active. Many of the other results were omitted from the sample, so actives are more common in it than they were. A number with no mark means an inactive call. Rule as the data show it: active = max response mostly above about 13% (no sharp cut-off); inactive = mostly below about 14%.

assay: Cycloheximide Counterscreen for Small Molecule Inhibitors of Shiga Toxin; conditions: cell reporter, cycloheximide protein synthesis inhibition counterscreen; active compounds read high; also: read at 38.3 µM for the half of the compounds with a filed dose; 0% is about no effect

| Structure (SMILES) | max response |
| --- | --- |
| CCCCCCn1cc(C(=O)O)c(=O)c2cc(F)c(N3CCCCC3)cc21 | -0.584% |
| Cc1ccc(C2CC(c3cccc(NS(C)(=O)=O)c3)=NN2S(C)(=O)=O)cc1 (stereo unspecified) | 45.1% (active) |
| CC1(C)CC(=O)c2c(n(S(=O)(=O)c3ccccc3)c3ccc(NS(=O)(=O)c4ccccc4)cc23)C1 | -1.24% |
| NC(=O)c1sc2nc3c(c(-c4ccccc4)c2c1N)CCC3 | -2.08% |
| CCNS(=O)(=O)c1ccc(NC(=O)c2cncc(Br)c2)cc1 | -2.2% |
| COc1ccc([N+](=O)[O-])cc1NC(=O)C(C)OC(=O)C1c2ccccc2Oc2ccccc21 (stereo unspecified) | -1.06% |
| CCOc1cc(C)ccc1OCc1nnc(SCC(=O)Nc2cccc(C(=O)O)c2)n1-c1ccccc1 | 3.69% |
| Cc1cccc(N=C2NC(=O)/C(=C/c3cn(C)c4ccccc34)S2)c1 | 3.29% |
| CS(=O)(=O)Nc1ccc(C2=NN(S(C)(=O)=O)C(c3cccs3)C2)cc1 (stereo unspecified) | 33.7% (active) |
| COc1cc2c3c(c1)/C(=C1/SC(=S)NC1=O)C(=O)N3C(C)(C)C=C2C | -0.91% |
| CC(=O)OCc1cc2cc(C)ccc2[nH]c1=O | -2.45% |
| CC(NCc1nc2ccccc2n1C)C12CC3CC(CC(C3)C1)C2 (stereo unspecified) | -1.92% |
| CS(=O)(=O)c1ccc(-c2nnn(CC(=O)Nc3ccc4c(c3)OCCO4)n2)cc1 | 15.4% (active) |
| N/C(=N\OC(=O)c1ccc2c(c1)OCO2)c1ccc(Br)cc1 | 32.7% (active) |
| COc1cc(N2CCCC2)c(OC)cc1/C=C(/C#N)c1cccc(Br)c1 | -3.93% |
| O=C(Oc1ccc([N+](=O)[O-])cc1)c1ccc(Cl)c(S(=O)(=O)N2CCCCC2)c1 | 7.89% |
| O=S(=O)(Nc1ccc(OC(F)(F)F)cc1)c1cccc2nonc12 | -2.47% |
| O=C(CSc1nnc(-c2cnccn2)n1Cc1ccco1)c1ccc(Cl)c(Cl)c1 | 0.777% |
| N#CCOc1ccc(C2=NO[C@@H]3[C@@H]4C[C@@H]([C@H]5C(=O)N(c6ccc7c(c6)OCO7)C(=O)[C@@H]45)[C@H]23)cc1 | -3.49% |
| c1ccc2c(NC3C4CC5CC(C4)CC3C5)nc(N3CCOCC3)nc2c1 (stereo unspecified) | -3.82% |
| Cc1cc(S(=O)(=O)NCc2ccccn2)c(Cl)cc1Cl | -3.82% |
| Cc1nc(-c2ccc(Cl)cc2)sc1C(=O)CBr | 24.4% (active) |
| O=C(CSc1nc(Nc2ccccc2)nc(N2CCOCC2)n1)Nc1cc(Cl)ccc1O | 7.58% |

| Structure (SMILES) | max response |
| --- | --- |
| COc1ccc(Cl)cc1NC(=O)CN(C)Cc1ccc(OC)c(OC)c1 | 10.8% (active) |
| COC(=O)c1sc2ncccc2c1OCc1ccc(Cl)cc1Cl | 4.4% |
| NC(=O)c1oc2ccccc2c1NC(=O)Cc1ccccc1 | -2.17% |
| Cc1ccc(NC(=O)c2ccc(Oc3ncccn3)cc2)cc1 | 32.1% (active) |
| COc1cccc(/C=C2\Sc3ccc(C(=O)NCC4CCCO4)cc3N(C)C2=O)c1 (stereo unspecified) | 6.25% |
| Cc1ccccc1Nc1c(-c2ccccc2)nc2ncccn12 | -1.21% |
| O=C(O)C(c1ccccc1)N1C(=O)/C(=C\c2ccc(-c3cccc(Cl)c3)o2)SC1=S (stereo unspecified) | 0.131% |
| CCN1C(=NCCc2cccnc2)N[C@@H](c2ccccc2)C(C(=O)OC)=C1C | 1.37% and -1.46% |
| Cc1nn(C)c(Oc2ccccc2)c1CCNS(=O)(=O)c1ccc(F)cc1 | -1.22% |
| Cc1ccc2c(c1)c1ncnc(N3CCc4ccccc4C3)c1n2C | 42.1% (active) |
| O=C(CCl)Nc1ccc(Sc2ccc(NC(=O)CCl)cc2)cc1 | 24.3% (active) |
| COc1cc(Br)c(-c2sc(Nc3ccccc3)n[n+]2-c2ccccc2)cc1OC | 1.49% |
| O=C(CN(C(=O)CNC(=O)c1cccs1)c1cccc(F)c1)NC1CCCCC1 | 0.305% |
| C/C(CC(=O)Nc1cccc(C(F)(F)F)c1)=N\NC(=O)C(=O)NCC(C)C | -3.56% |
| O=C(CCn1c(SCC(=O)c2ccccc2)nc2ccccc2c1=O)NCc1ccc(F)cc1 | -3.48% |
| O=C(NCN1CCN(CCO)CC1)c1cnccn1 | -4.08% |
| CC(CC(=O)O)C(=O)c1ccc(Cl)c([N+](=O)[O-])c1 (stereo unspecified) | -0.656% |
| COc1ccc(C)cc1NC(=O)NCc1ccccn1 | -3.22% |
| CC(C)(C)NC(=O)Cn1nnc(-c2ccccc2Cl)n1 | 53.5% (active) |
| Cc1cccc(Oc2c([N+](=O)[O-])c(=O)n(C)c3ccccc23)c1 | 6.49% |
| O=C(CN1C(=O)COc2ccccc21)NCCN1CCc2ccccc2C1 | 4.27% |
| Cc1ccc(NC(=O)c2sccc2C)cc1[N+](=O)[O-] | 54.5% (active) |
| CS(=O)(=O)c1ccc2nc(NC(=O)CN3CCCCCC3)sc2c1 | -1.48% |

| Structure (SMILES) | max response |
| --- | --- |
| COc1cccc(C(=O)NNC(=O)/C=C/c2ccccc2)c1 | 0.531% |
| CC(=O)Nc1ccc(NS(=O)(=O)c2ccc3c(c2)NC(=O)CC(=O)N3)cc1 | -2.79% |
| Cc1c(C(=O)N2CCCC2)c(S(=O)(=O)NCC(C)c2ccccc2)c(C)n1C (stereo unspecified) | -6.59% |
| COc1ccc(NC(=O)CCNC(=O)Cn2cnc3sc4c(c3c2=O)CCCC4)cc1OC | -3.75% |
| COc1ccc2c(C(=O)c3ccc(C)cc3)n(CCC(N)=O)[n+]([O-])c2c1 | 7.82% |
| Cc1c(/C=N\NC(=O)c2cc3ccccc3o2)c2ccccc2n1C | 5.05% |
| Cc1ccccc1-c1n[nH]c(=S)n1C | 6.29% |
| Cc1cc(C)cc(NC(=O)CSCc2cnn(-c3ccccc3)c2-n2cccc2)c1 | 16.3% |
| Brc1ccc(CSc2ccc(-c3ccco3)nn2)cc1 | 28.4% (active) |
| C/C(=N\c1nc2ccccc2n1C)c1cc(Cl)ccc1O | -3.14% |
| COc1ccc(NC(=S)SC)cc1OC | -3.14% |
| CC(=O)Oc1ccc(-c2cccc(C(=O)N3CCCCC3)c2)cc1 | 12.6% (active) |
| Cc1cccc(C)c1NC(=S)N1CCCCCC1 | -7.53% |
| Cc1ccc(C)c(NC(=S)NNC(=O)c2csc(C)c2)c1 | 10.1% |
| O=C(C/C(=N\NC(=O)c1ccccc1Br)C(F)(F)F)c1cccs1 | -1.94% |
| COC(=O)c1ccc(CNC(=O)C2CCC(=O)N(Cc3ccccn3)C2)cc1 (stereo unspecified) | -0.637% |
| CC(=O)Nc1nc(C)c(-c2csc(Nc3ccc(S(N)(=O)=O)cc3)n2)s1 | -0.544% |
| Cc1ccc(S(=O)(=O)NCCSC(C)(C)C)cc1 | 1.94% |
| O=c1c(-c2ccccc2)cnc2n1CCS2 | -4.67% |
| Cc1ccc(CNC(=O)[C@@H](NC(=O)Cc2ccccc2)C(C)C)cc1 | 3.51% |
| COCn1c(C(O)c2ccccc2)cc2ccccc21 (stereo unspecified) | 5.67% |
| O=C(c1ccc(OC2CCN(C(=O)c3cccnc3)CC2)cc1)N1CCCCCC1 | -1.68% |
| Cc1ccc(S(=O)(=O)NCC(=O)N(CC(=O)NC(C)(C)C)Cc2cccs2)cc1 | 0.104% |

| Structure (SMILES) | max response |
| --- | --- |
| CN1CCN(Cc2c(C(=O)N3CCc4ccccc4C3)nc3ccc(Cl)cn23)CC1 | -1.69% |
| CCCCOCCCNC(=O)c1ccccc1OCC | -1.45% |
| O=C(CSc1ccc(-c2ccco2)nn1)NCc1ccc2c(c1)OCO2 | 3.12% |
| Fc1cc(F)c2nc(N3CCOCC3)sc2c1 | 36.9% (active) |
| CC(C)OC(=O)CN1C(=O)c2ccccc2C1=O | 0.757% |
| O=C(Nc1ccc(N2CCOCC2)c(Cl)c1)c1ccc(S(=O)(=O)N2CCOCC2)cc1 | 5.48% |
| O=C(Nc1ccccc1C(=O)Nc1ccncc1)c1ccc([N+](=O)[O-])cc1 | -2.91% |
| CCCc1nc(SCC(=O)N2CCCC2)c2c(=O)n(C)c(=O)n(C)c2n1 | -1.08% |
| COc1cccc(NC(=O)C2CCCN(c3ncnc4c3nc3n4CCCCC3)C2)c1 (stereo unspecified) | 9.28% |
| CC(C)(C)c1nnc(NC(=O)C2c3ccccc3Oc3ccccc32)s1 | -2.51% |
| Cc1cccc(NC(=O)c2sc(-c3ccccc3)nc2-c2ccc([N+](=O)[O-])cc2)c1 | -2.46% |
| CCCc1nc(NCc2ccc3c(c2)OCO3)c2nnn(Cc3ccccc3Cl)c2n1 | -2.15% |
| CCOc1ccccc1-c1cc(C(=O)N/N=C(\C)c2cccnc2)c2ccccc2n1 | -1.08% |
| CCCNC(=O)CCc1c(C)nc2c(c(C)nn2-c2ccc(C)cc2)c1C | -2.97% |
| CC(=O)c1cnc(-c2ccccc2)s1 | 35.2% (active) |
| CCN(CC)c1ccc(C(=O)N/N=C/c2ccc(N3CCOCC3)cc2)cc1 | -3.32% |
| CCN1CCN(c2cc3nc(C)n(Cc4ccccc4)c(=O)c3cc2NC(=O)c2ccccc2F)CC1 | -3.92% |
| O=C(Nc1ccc(F)cc1)c1cc2c(s1)CCCC2 | 34.8% (active) |
| Cc1ccc(C(C)C)c(OCCSc2nc3ccccc3n2CC(=O)O)c1 | -3.05% |
| Cc1ccc(-n2ncc3c2CC(C)(C)CC3NC(=O)CCc2cnn(C)c2)cc1 (stereo unspecified) | -4.22% |
| Cc1cccc(-n2cnc(C(=O)NNC(=S)Nc3ccccc3)c2)n1 | -0.715% |
| COc1ccc(-c2[nH]nc(-c3ccccc3)c2-c2nc3ccccc3[nH]2)cc1 | -1.76% |
